Where “and” joins values, the source holds several entries; their conditions need not be identical. Equal values may be shown once. Compounds without any hit were thinned out: in the full panel of roughly 83,000, 20% have a hit.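 Interpretation: 100, growth as untreated; towards 0, rising growth inhibition; 0, no net growth; 0 to -100, cell death. Compounds scoring below 10 were considered active.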 Values without a mark were called inactive. Calls of active or inactive are those of the source.
Tested on: NCI-H522 lung
Experiment: NCI-60 one-dose screen, 48 h (100 = growth as untreated, 0 = no growth, -100 = all killed)
Conditions: 1 µM

Structure (SMILES) | growth [%]
CC/C(=C(\c1ccc(O)cc1)c1ccc(OCCN(C)C(=O)COCCNC(=O)Cc2ccc3c(c2)CN([C@@H]2CCC(=O)NC2=O)C3=O)cc1)c1ccccc1 | 92.2
CC/C(=C(\c1ccc(O)cc1)c1ccc(OCCN(C)C(=O)CCOCCNC(=O)c2ccc3c(c2)CN([C@@H]2CCC(=O)NC2=O)C3=O)cc1)c1ccccc1 | 92.6
CC/C(=C(/c1ccc(O)cc1)c1ccc(OCCN(C)C(=O)COCCOCCNC(=O)c2ccc3c(c2)CN([C@@H]2CCC(=O)NC2=O)C3=O)cc1)c1ccccc1 | 91.7
CC/C(=C(/c1ccc(O)cc1)c1ccc(OCCN(C)C(=O)CCOCCNC(=O)Cc2ccc3c(c2)CN([C@@H]2CCC(=O)NC2=O)C3=O)cc1)c1ccccc1 | 92
CC/C(=C(/c1ccc(O)cc1)c1ccc(OCCN(C)C(=O)COCCOCCNC(=O)Cc2ccc3c(c2)CN([C@@H]2CCC(=O)NC2=O)C3=O)cc1)c1ccccc1 | 93.6
CC/C(=C(\c1ccc(O)cc1)c1ccc(OCCNC)cc1)c1ccccc1 | 87.9

Same assay, conditions: 10 µM

Structure (SMILES) | growth [%]
CC/C(=C(\c1ccc(O)cc1)c1ccc(OCCN(C)C(=O)COCCNC(=O)Cc2ccc3c(c2)CN([C@@H]2CCC(=O)NC2=O)C3=O)cc1)c1ccccc1 | 95.3
CC/C(=C(\c1ccc(O)cc1)c1ccc(OCCN(C)C(=O)CCOCCNC(=O)c2ccc3c(c2)CN([C@@H]2CCC(=O)NC2=O)C3=O)cc1)c1ccccc1 | 95.3
CC/C(=C(/c1ccc(O)cc1)c1ccc(OCCN(C)C(=O)COCCOCCNC(=O)c2ccc3c(c2)CN([C@@H]2CCC(=O)NC2=O)C3=O)cc1)c1ccccc1 | 90
CC/C(=C(/c1ccc(O)cc1)c1ccc(OCCN(C)C(=O)CCOCCNC(=O)Cc2ccc3c(c2)CN([C@@H]2CCC(=O)NC2=O)C3=O)cc1)c1ccccc1 | 91.2
CC/C(=C(/c1ccc(O)cc1)c1ccc(OCCN(C)C(=O)COCCOCCNC(=O)Cc2ccc3c(c2)CN([C@@H]2CCC(=O)NC2=O)C3=O)cc1)c1ccccc1 | 88.1
CC/C(=C(\c1ccc(O)cc1)c1ccc(OCCNC)cc1)c1ccccc1 | 93

Same assay, conditions: 10 µM unless noted

Structure (SMILES) | growth
CC1(C)CC(=O)C2=C(C1)OC(N)=C(c1nc3ccccc3[nH]1)C2c1ccc(Cl)cc1 (stereo not drawn) | 55% and 111%
COc1cc(C=O)ccc1Oc1nc(Nc2ccc(F)cc2)nc(N(C)C)n1 | 88.6% and 82.1%
CCC(=O)c1c2c(c3ccc4c5ccccc5ccc4n13)C(=O)c1ccccc1C2=O | 86.8%
CCCCNC(=S)Nc1ccc(OCc2nc3ccc(Cl)cc3[nH]2)cc1 | -57.5% (active)
Nc1ccc(-c2ccc3ncnc(N4CCc5cc(F)c(Cl)cc54)c3c2)cn1 | 15.4%
N#CC1=C(c2cccs2)Nc2c(c(-c3ccccc3)nn2-c2ccccc2)C12C(=O)Nc1ccc(Cl)cc12 (stereo not drawn) | 3.38% (active)
C=CCn1c(O)c(N=Nc2nc(-c3cc4ccccc4oc3=O)cs2)c2ccccc21 | 58.3%
Fc1ccccc1CNc1nc(SCCN2CCOCC2)nc2c1cnn2CC(Cl)c1ccc(Br)cc1 (stereo not drawn) | 58.1%
O=C(CSc1nnc(-c2ccc(-c3nc4ccc(Cl)cc4[nH]3)cc2)o1)Nc1ccccc1 | -3.89% (active)
O=C(CSc1nnc(-c2ccc(-c3nc4ccc(Cl)cc4[nH]3)cc2)o1)Nc1ccc(Cl)cc1 | -1.21% (active)
Nc1nc(-c2ccccc2)c(N=Nc2ccc(Cl)cc2Cl)s1 | -15.3% (active)
COc1c(B(O)O)cccc1-c1nc2ccc3cn[nH]c3c2c2c1CCCC2 | 62.6%
Nc1nn2c(-c3cc4cc(Br)ccc4oc3=O)ccnc2c1N=Nc1ccccc1 | -51.6% (active)
O=C1/C(=C/c2cnc(-c3ccccc3)s2)SC(=S)N1Cc1ccc2c(c1)OCO2 | 47.5%
O=C(c1ccc(O)cc1)C1[C@H](c2ccc(Cl)cc2)[C@@H](c2ccccc2)NC12C(=O)Nc1ccc(Br)cc12 (stereo partly drawn) | -20.8% (active)
COC(=O)c1cc(C(=O)C(C)(C)C)n2c3ccccc3c3ccccc3c12 | 103%

Structure (SMILES) | growth
COc1ccc2[nH]c(O)c(N=Nc3nc(-c4ccccc4)cs3)c2c1 | 8.94% (active)
CC1CCc2c(sc3nc(SCC(=O)c4cccc([N+](=O)[O-])c4)n(-c4ccccc4)c(=O)c23)C1 (stereo not drawn) | 54.3%
C=CCSc1nnc(-c2ccc(-c3nc4ccc(Cl)cc4[nH]3)cc2)o1 | 29.8%
O=C(Nc1nc2ccccc2s1)Nc1ccccc1Cl | 64.1%
CC[C@@]12CC(C(=O)OC)=C3Nc4cc5c(cc4[C@@]34CCN(C[C@H]3O[C@H]31)[C@@H]24)[C@@H]1[C@H](O5)[C@@H](O)[C@@]2(CC)CC(C(=O)OC)=C3Nc4cc(O)ccc4[C@@]34CCN1[C@@H]24 | -44.9% (active)
CCOc1ccccc1NC(=O)N/C(N)=N/c1nc2ccccc2s1 | -39.8% (active)
COc1sc(/C=N/NC(=O)c2[nH]c3ccc(Br)cc3c2-c2ccccc2)cc1Cl | -39% (active)
COc1cc(CNC(=O)C[C@H](C)CCC=C(C)C)ccc1OCc1cn(-c2ccccc2Cl)nn1 | 51.4%
COc1ccc(-c2cc(C(=O)OCc3ccc(Br)cc3)nn2-c2ccc(S(C)(=O)=O)cc2)cc1OC | 52.8%
N#CC1=C(c2ccco2)Nc2c(c(-c3ccccc3)nn2-c2ccccc2)C12C(=O)Nc1ccc(Br)cc12 (stereo not drawn) | 31.8%
N/C(=N\c1nc2ccc([N+](=O)[O-])cc2s1)NC(=O)Nc1ccccc1Cl | 5.69% (active)
S=C(Nc1ccccc1)Nc1ccc(OCc2nc3ccc(Cl)cc3[nH]2)cc1 | 61.1%
COc1ccc(N=Nc2c(N)nn3c(N)c(C#N)c(-c4ccc(C)cc4)nc23)cc1 | 48.9%
O=C(NC(=S)N1CCN(c2ncnc3c2cnn3-c2ccccc2)CC1)c1ccc(F)cc1 | 57.6%
Cc1cccc(C)c1Nc1nnc(-c2c[nH]c3ccccc23)o1 | 89.4%

Source: PubChem BioAssay (NCI)
